Only some compounds are listed: those with a hit (about 2.6% of all), similar ones and a draw of the others.
PHOSPHO1 inh = inhibitors of human PHOSPHO1 phosphatase; Q8TCT1; 290,000 compounds, 1.1% hits; recombinant PHOSPHO1, absorbance phosphatase assay; inhibition, % at 13.3 µM; in the data active = inhibition above about 60%
Target sequence (Q8TCT1 whole entry, looked up): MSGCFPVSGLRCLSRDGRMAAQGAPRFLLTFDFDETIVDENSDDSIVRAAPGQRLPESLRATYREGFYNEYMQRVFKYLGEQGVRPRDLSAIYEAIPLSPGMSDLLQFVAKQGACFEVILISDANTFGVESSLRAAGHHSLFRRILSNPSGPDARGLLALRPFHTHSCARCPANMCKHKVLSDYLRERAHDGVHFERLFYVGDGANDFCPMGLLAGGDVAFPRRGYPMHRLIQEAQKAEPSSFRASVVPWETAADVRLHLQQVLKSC
PABP FP inh = PABP-poly(A) binding inhibition | 290,000 compounds, 1% hits | P11940 | inhibition, % at 35 µM | PABP-poly(A) RNA binding, fluorescence polarization;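 note: calls also rest on retests at 20 µM and on dose response follow-up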
MLLE-PAM2 inh = inhibitors of microRNA-mediated deadenylation, human PABP1 MLLE binding; P11940; GST-MLLE / FITC-PAM2 fluorescence polarization; inhibition, % at 20 µM; 360,000 compounds, 0.36% hits; AID 588489; in the data active = inhibition above about 35%, passing the limit was not always enough;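 note: plate controls were DMSO wells with GST-MLLE for no effect and wells lacking GST-MLLE protein for full effect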
CRFBP-R2 block = antagonists of CRF-binding protein/CRF-R2 receptor complex. 350,000 compounds, 0.59% hits. inhibition, % at 11.8 µM. HEK293 CRF-R2/CRF-BP, CRF-induced calcium fluorescence;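 active = inhibition of the ligand-induced calcium signal above about 50% at the single tested concentration, limit read from the data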
eIF4H inh = inhibitors of RNA binding by human eIF4H | eIF4H fluorescence polarization binding assay | 290,000 compounds, 0.94% hits | AID 2012 | inhibition, % at 35 µM;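 note: calls also rest on retests at 20 µM and on dose response follow-up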
Numbers without * were called inactive. Unless noted, the rule behind the calls is not given here.

`FC(F)(F)c1ccccc1-n1c(-c2cnccn2)n[nH]c1=S` gave PHOSPHO1 inh 74*, PABP FP inh 1, MLLE-PAM2 inh -58, CRFBP-R2 block -12 and eIF4H inh -9.
Cc1ccccc1-c1csc(C(O)c2cccnc2)n1 (stereo not drawn) was read as MLLE-PAM2 inh 0.
Screening CN1CCN(S(=O)(=O)c2ccc(F)cc2)CC1 returned MLLE-PAM2 inh 4 and CRFBP-R2 block -3.
`COc1ccc(C(=O)OCn2nnc3ccccc3c2=O)cc1[N+](=O)[O-]` gave PHOSPHO1 inh 12, PABP FP inh -14, MLLE-PAM2 inh -2, CRFBP-R2 block 0 and eIF4H inh 4.
`C=CCn1c(O)c(N=NC(=S)Nc2cccc(C)c2)c2ccccc21` gave PHOSPHO1 inh -34, PABP FP inh 4, MLLE-PAM2 inh 42*, CRFBP-R2 block -1 and eIF4H inh 5.
NC(=S)N/N=C/c1ccc(-c2ccccc2)o1 was read as PHOSPHO1 inh -25, PABP FP inh 0, MLLE-PAM2 inh -8, CRFBP-R2 block 32 and eIF4H inh -5.
Cc1ccccc1Nc1nc(-c2sc(NC(=O)c3cccc(Cl)c3)nc2C)cs1 was read as PHOSPHO1 inh -10, PABP FP inh -12 and eIF4H inh -18.
Screening COc1ccc(C2=NN(C)C(=NCc3ccccc3)SC2)cc1 returned PHOSPHO1 inh -1, PABP FP inh 7, MLLE-PAM2 inh 6, CRFBP-R2 block 62* and eIF4H inh -1.
For CSCC(C)N1CCC(Oc2cccc(C(=O)NCc3ccccn3)c2)CC1 (stereo not drawn) the results were PHOSPHO1 inh 52, PABP FP inh 41, MLLE-PAM2 inh 43*, CRFBP-R2 block -5 and eIF4H inh 60.
For Cc1ccc(C)c(NC(=O)C2(C)CCCN2C(=O)C(C)C)c1 (stereo not drawn) the results were MLLE-PAM2 inh -19.
COc1ccc2c(COC(=O)CC3Sc4ccccc4NC3=O)cc(=O)oc2c1 (stereo not drawn) was read as PHOSPHO1 inh -13, PABP FP inh -3, MLLE-PAM2 inh -30, CRFBP-R2 block -40 and eIF4H inh 29.
For Cc1ccc(CN(CC(=O)NC2CCCC2)C(=O)CSc2nnc(COc3ccccc3)o2)cc1 the results were PHOSPHO1 inh -3, PABP FP inh 5, MLLE-PAM2 inh 41*, CRFBP-R2 block -7 and eIF4H inh 4.
COc1cccc(Nc2nc(C(N)Cc3ccc(Cl)cc3)cs2)n1 (stereo not drawn) was read as MLLE-PAM2 inh 8.
O=C(NC1CCN(C(=S)NCc2ccco2)CC1)NC12CC3CC(CC(C3)C1)C2 was read as PHOSPHO1 inh 89*, PABP FP inh -1, MLLE-PAM2 inh -18, CRFBP-R2 block 12 and eIF4H inh 1.
`COc1cccc(CN(C)C(=O)c2cc(COc3ccc4ncccc4c3)on2)c1` gave PHOSPHO1 inh 61*, PABP FP inh 7, MLLE-PAM2 inh 3, CRFBP-R2 block 1 and eIF4H inh 5.
Screening CCCCN(C)c1c(C)nc2ccc(C(=O)NCCCn3ccnc3)cn12 returned MLLE-PAM2 inh 4.
Screening O=c1[nH]n2c(=O)c3c([nH]c2c1N=Nc1cccc(Cl)c1)CCCC3 returned PHOSPHO1 inh 76*, PABP FP inh 3, MLLE-PAM2 inh -1, CRFBP-R2 block 67* and eIF4H inh 2.
For O=C1C=CC(=O)N1c1ccccc1N1C(=O)C=CC1=O the results were MLLE-PAM2 inh 44* and CRFBP-R2 block 97*.
For Cc1cc(-c2n[nH]c(=S)n2/N=C/C=C/c2ccco2)n[nH]1 the results were PHOSPHO1 inh 24, PABP FP inh 65*, MLLE-PAM2 inh -22, CRFBP-R2 block -11 and eIF4H inh 93*.
CC(=O)c1ccc(NC(=S)NCCc2ccc(S(N)(=O)=O)cc2)cc1 was read as PHOSPHO1 inh 4, PABP FP inh 1, MLLE-PAM2 inh 40*, CRFBP-R2 block -6 and eIF4H inh 5.
CCn1c(NCc2ccc3c(c2)OCO3)nc2ccccc21 was read as PHOSPHO1 inh 65*, PABP FP inh 6, MLLE-PAM2 inh -11, CRFBP-R2 block 1 and eIF4H inh -6.
For O=C(CSc1nnc(-c2ccccc2)o1)c1nnc(-c2ccccc2)o1 the results were PHOSPHO1 inh 94*, PABP FP inh 50, MLLE-PAM2 inh -61, CRFBP-R2 block -8 and eIF4H inh 11.
Screening Oc1sc(C=Nc2ccccc2)c2ccccc12 returned PHOSPHO1 inh 65*, PABP FP inh -2, MLLE-PAM2 inh -15, CRFBP-R2 block -228 and eIF4H inh inconclusive.
`CN(C)C(=S)Nc1ccc2c(c1)OCO2` gave PHOSPHO1 inh -74, PABP FP inh 7, MLLE-PAM2 inh 11, CRFBP-R2 block 22 and eIF4H inh -12.
Screening O=C(Nc1cc(-c2ccccc2)[nH]n1)c1ccccc1F returned PHOSPHO1 inh 12, PABP FP inh 34, MLLE-PAM2 inh 1, CRFBP-R2 block -17 and eIF4H inh 38.
Screening COc1ccc(NC(=O)c2ccc(-n3cncn3)c([N+](=O)[O-])c2)cc1 returned PHOSPHO1 inh 34, PABP FP inh 92*, MLLE-PAM2 inh 9, CRFBP-R2 block 28 and eIF4H inh 10.
Screening Fc1ccc(Br)cc1C1C=C(c2cccnc2)Nc2ncnn21 (stereo not drawn) returned PHOSPHO1 inh 2, PABP FP inh 14, MLLE-PAM2 inh 48*, CRFBP-R2 block -14 and eIF4H inh 5.
Screening COc1ccc(-n2ccnc(SCC(=O)NC3CCCC3)c2=O)cc1OC returned MLLE-PAM2 inh 51* and CRFBP-R2 block 20.
For CCC(=O)Nc1ccc(-c2nnc(SCC(=O)Nc3nccs3)n2C)cc1 the results were PHOSPHO1 inh 103*, PABP FP inh 53*, MLLE-PAM2 inh -118, CRFBP-R2 block 2 and eIF4H inh 12.
CCOc1ccccc1OCc1nn2c(COc3ccccc3)nnc2s1 was read as PHOSPHO1 inh 0, PABP FP inh 2, MLLE-PAM2 inh 25, CRFBP-R2 block -9 and eIF4H inh -7.
Cc1ccc2[nH]c(=S)cc(C)c2c1 was read as PHOSPHO1 inh 89*, PABP FP inh 3, MLLE-PAM2 inh 24, CRFBP-R2 block 17 and eIF4H inh -1.
For Cc1ccc(C)c(NC(=O)c2ccccc2NS(=O)(=O)c2cc([N+](=O)[O-])ccc2C)c1 the results were PHOSPHO1 inh 1, PABP FP inh 16, MLLE-PAM2 inh -4, CRFBP-R2 block 78* and eIF4H inh 3.
Cc1nc(NC(=O)C(C)(C)C)sc1-c1csc(N)n1 was read as MLLE-PAM2 inh 14 and CRFBP-R2 block -12.
